Experiment [1] can be described thus: Nuclear factor erythroid 2-related factor 2/antioxidant responsive element (Nrf2/ARE) small molecule agonists: qHTS cell viability counter screen in human keratinocytes (AID 1919968; active = well fitted curve in the direction sought with a large enough effect in the repeat runs; an effect the other way counts as inactive or inconclusive; also: nearly all actives have a fitted effect of over 55% in size; also: potency is read from the fitted curve at half-maximal effect). A digest of the protocol:
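Cells of the KeratinoSens line were plated at 1,500 per well and left for 5 h before compound transfer from DMSO stocks. After a 23 h incubation (37 C, 5% CO2), CellTiter-Fluor was added. Signal was taken as fluorescence intensity 1 h later.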
In general terms: qHTS replaces the single test concentration by a dilution series.

Experiment [2] concerns the target KiSS-1 receptor (Homo sapiens) (UniProt Q969F8). Nature of the experiment: Human kisspeptin (KISS1R) small molecule agonists, calcium flux assay in KISS1R-HEK293 cells (AID 1920064; active = well fitted curve in the direction sought with a large enough effect in the repeat runs; an effect the other way counts as inactive or inconclusive). The procedure, abridged:
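Cell line: HEK293, stable human KISS1R. Dye loading 1 h at 37 C after 18 h culture. Read: kinetic fluorescence, 480/540 nm, 3 min at 1 s intervals.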
On the technique in general: Calcium flux is commonly read through the fluorescence of an indicator in the cells.

Experiment [3] in a line: G protein-coupled receptor (GPCR) small molecule agonists, calcium flux assay: HEK293 wild type cell line counter screen (AID 1920065). The procedure, abridged:
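Tox21 10K compounds, 15 concentrations each in triplicate, pin-transferred in DMSO onto dye-loaded cells; kinetic read at 480/540 nm for 3 min, 1 s intervals.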

A short description of experiment [4]: p53 small molecule agonists, cell-based qHTS assay with human liver microsomes (AID 1963577). The procedure, abridged: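 Cells carrying a p53-responsive bla reporter were rested 5 h (37 C, 5% CO2) before compound transfer. Human liver microsomes plus NADPH, 0.5 mg/mL final apiece, supplied metabolism during the 16 h 37 C exposure.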
Experiment [5] can be described thus: p53 small molecule agonists, cell-based qHTS assay with rat liver microsomes (AID 1963578). The procedure, abridged:
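Fluorescence from a beta-lactamase reporter under a p53 response element was measured after cells had been incubated 16 h at 37 C with test compound and rat liver microsomes plus NADPH (0.5 mg/mL final each).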

A short description of experiment [6]: p53 small molecule agonists, cell-based qHTS assay with human liver microsomes: qHTS cell viability counter screen (AID 1963579). Also: nearly all actives have a fitted effect of over 45% in size. A digest of the protocol:
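Seed p53RE-bla cells at 4,000 per well; incubate 5 h at 37 C; add compound, human liver microsomes and NADPH; incubate 16 h at 37 C; add CellTiter-Glo; after 30 min at room temperature, read luminescence.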

Experiment [7] is described as follows: p53 small molecule agonists, cell-based qHTS assay with rat liver microsomes: qHTS cell viability counter screen (AID 1963580). Also: nearly all actives have a fitted effect of over 45% in size. A digest of the protocol: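 Cytotoxicity counter screen: intracellular ATP read by CellTiter-Glo luminescence in the p53 reporter wells. HCT-116 p53RE-bla cells were treated for 16 h at 37 C alongside rat liver microsomes and NADPH, each 0.5 mg/mL final.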

Experiment [8] can be described thus: p53 small molecule agonists, cell-based qHTS assay: qHTS cell viability counter screen (AID 1963581). Also: nearly all actives have a fitted effect of over 45% in size. The procedure, abridged: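 ATP content measured by luminescence in HCT-116 p53RE-bla cells treated 16 h at 37 C, same wells as the reporter screen.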
Experiment [9] is described as follows: p53 small molecule agonists, cell-based qHTS assay (AID 1963582; active = well fitted activation curve with a large enough effect in the signal ratio in the repeat runs, not every such curve was filed as active; the % refers to the signal ratio). A digest of the protocol: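 16 h compound exposure (37 C) of p53 response element–bla cells, preceded by 5 h recovery at 37 C/5% CO2; read-out via LiveBLAzer B/G FRET substrate, 2 h RT, fluorescence intensity.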
Experiment [10] concerns the target 5-hydroxytryptamine receptor 2A (Homo sapiens) (UniProt P28223). The experiment can be described thus: 5-hydroxytryptamine receptor 2A (HTR2A) small molecule antagonists, cell-based qHTS assay (AID 1963586). Also: nearly all actives have a fitted effect of over 45% in size. The procedure, abridged:
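CHO cells stably expressing human HTR2A were plated for 18 h at 37 C, then loaded with calcium dye for 1 h. Compounds were preincubated 5 min at room temperature before DOI (4 nM solution) was added. Kinetic fluorescence was read for 3 min.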

The target is the same in experiment [11]. The experiment can be described thus: 5-hydroxytryptamine receptor 2A (HTR2A) small molecule agonists, cell-based qHTS assay (AID 1963587). Also: nearly all actives have a fitted effect of over 30% in size. The procedure, abridged: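 Kinetic calcium-flux fluorescence (2 min, 1 sec intervals) after compound addition in agonist mode. HTR2A-CHO cells were cultured 18 h, then dye-loaded 1 h at 37 C.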
The target of experiment [12] is Muscarinic acetylcholine receptor M1 (Homo sapiens) (UniProt P11229). Nature of the experiment: Cholinergic receptor muscarinic 1 (CHRM1) small molecule antagonists, cell-based qHTS assay (AID 1963588). Also: nearly all actives have a fitted effect of over 40% in size. Also: potency is read from the fitted curve at half-maximal effect. The procedure, abridged:
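Compounds were tested at 15 concentrations in three independent runs. Dye-loaded CHRM1-CHO cells were exposed 5 min at room temperature before stimulation by acetylcholine added at 50nM. Intracellular calcium was read kinetically on FDSS for 3 min.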

Experiment [13] shares this target. Nature of the experiment: Cholinergic receptor muscarinic 1 (CHRM1) small molecule agonists, cell-based qHTS assay (AID 1963589). Also: nearly all actives have a fitted effect of over 35% in size. The procedure, abridged: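 Homogeneous fluorescence calcium flux, agonist mode. Human M1-expressing CHO cells; compound dosed at 15 concentrations, three independent runs; signal sampled every 1 sec.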
The nature of experiment [14]: cAMP Responsive Elements (CRE) small molecule agonists, cell-based qHTS assay (AID 1963590). The procedure, abridged:
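HEK 293T cells stably bearing CRE-bla were plated at 2,000 cells per well and rested 18 h. Compounds, positive controls or DMSO were added for 3 h at 37 C. LiveBLAzer B/G substrate was then loaded for 2 h at room temperature.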

In experiment [15] the target is Beta-2 adrenergic receptor (Homo sapiens) (UniProt P07550). Nature of the experiment: Adrenergic beta2 receptor (ADRB2) small molecule antagonists, cell-based qHTS assay (AID 1963592). Also: series mostly up to about 92 µM; nearly all actives have a fitted effect of over 50% in size. A digest of the protocol: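 Assay format: CHO-ADRB2 cells, 18-20hr seeding at 37C/5% CO2, then compound plus 1nM isoproterenol agonist mix for 0.5hr RT. Homogeneous time-resolved fluorescence cAMP detection after 1hr, expressed as 665/615 nm ratio.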

Experiment [16] concerns the target D(2) dopamine receptor (Homo sapiens) (UniProt P14416). Nature of the experiment: Dopamine D2 receptor (DRD2) small molecule agonists, cell-based qHTS assay (AID 1963594). Also: nearly all actives have a fitted effect of over 35% in size. A digest of the protocol: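 cAMP accumulation in DRD2-HEK293 cells measured by HTRF after 1 h detection; compounds added 10 min before NKH477 (200nM […]) forskolin-analogue stimulation, 30 min at room temperature, with Ro20-1724 present at 0.1 mM final.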

The target is the same in experiment [17]. Nature of the experiment: Dopamine D2 receptor (DRD2) small molecule antagonists, cell-based qHTS assay (AID 1963595; active = well fitted inhibition curve with a large enough effect in the signal ratio in the repeat runs, with a control signal flat; the % refers to the signal ratio). A digest of the protocol:
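Antagonist mode in DRD2-HEK293 cells: after compound addition with 0.1 mM Ro20-1724, cells received quinpirole (12 nM) and NKH477 (200 nM) for 30 min at room temperature; HTRF cAMP read after 1 h detection.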

The nature of experiment [18]: Nuclear factor erythroid 2-related factor 2/antioxidant responsive element (Nrf2/ARE) small molecule agonists: luciferase reporter gene qHTS assay in human keratinocytes (AID 1919969). Also: nearly all actives have a fitted effect of over 35% in size.
Experiment [19] can be described thus: cAMP Responsive Elements (CRE) small molecule antagonists, cell-based qHTS assay (AID 1963591; active = well fitted inhibition curve with a large enough effect in the signal ratio in the repeat runs, not every such curve was filed as active; the % refers to the signal ratio). A digest of the protocol: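 First, CRE-bla HEK293T cells settled 18 h at 37 C. Next, compound and 0.25 uM final NKH477 were applied for 3 h. Last, LiveBLAzer B/G substrate was loaded for 2 h at room temperature.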
In experiment [20] the target is Beta-2 adrenergic receptor (Homo sapiens) (UniProt P07550). The experiment can be described thus: Adrenergic beta2 receptor (ADRB2) small molecule agonists, cell-based qHTS assay (AID 1963593).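 Also: CHO cells stably overexpressing human ADRB2.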 The procedure, abridged: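 CHO cells stably over-expressing ADRB2 were plated overnight at 37C, then dosed with compounds plus a stimulation mix containing 100uM IBMX and 25uM Ro-20-1724 for 0.5hr at room temperature. cAMP was measured by HTRF competition, 1hr.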

Values without a mark were called inactive. Results filed as inconclusive are left out. The source made the active and inactive calls. Unless noted, calls follow the shape of the full dose curve.

Sequence of Muscarinic acetylcholine receptor M1 (Homo sapiens) (P11229 whole entry, looked up): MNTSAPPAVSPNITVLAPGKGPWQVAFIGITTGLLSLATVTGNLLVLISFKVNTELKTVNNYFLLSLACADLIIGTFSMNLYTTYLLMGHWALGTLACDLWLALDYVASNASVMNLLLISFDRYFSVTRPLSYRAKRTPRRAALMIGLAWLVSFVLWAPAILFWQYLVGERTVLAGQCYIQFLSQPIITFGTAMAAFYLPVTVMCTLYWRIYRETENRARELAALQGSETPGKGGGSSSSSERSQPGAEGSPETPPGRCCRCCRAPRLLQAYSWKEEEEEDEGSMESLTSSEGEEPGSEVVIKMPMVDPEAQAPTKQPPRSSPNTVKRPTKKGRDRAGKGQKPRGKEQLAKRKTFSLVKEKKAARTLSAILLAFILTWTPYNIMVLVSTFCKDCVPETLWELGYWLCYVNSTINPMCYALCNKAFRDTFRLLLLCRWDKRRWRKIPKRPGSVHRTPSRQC
Sequence of 5-hydroxytryptamine receptor 2A (Homo sapiens) (P28223 whole entry, looked up): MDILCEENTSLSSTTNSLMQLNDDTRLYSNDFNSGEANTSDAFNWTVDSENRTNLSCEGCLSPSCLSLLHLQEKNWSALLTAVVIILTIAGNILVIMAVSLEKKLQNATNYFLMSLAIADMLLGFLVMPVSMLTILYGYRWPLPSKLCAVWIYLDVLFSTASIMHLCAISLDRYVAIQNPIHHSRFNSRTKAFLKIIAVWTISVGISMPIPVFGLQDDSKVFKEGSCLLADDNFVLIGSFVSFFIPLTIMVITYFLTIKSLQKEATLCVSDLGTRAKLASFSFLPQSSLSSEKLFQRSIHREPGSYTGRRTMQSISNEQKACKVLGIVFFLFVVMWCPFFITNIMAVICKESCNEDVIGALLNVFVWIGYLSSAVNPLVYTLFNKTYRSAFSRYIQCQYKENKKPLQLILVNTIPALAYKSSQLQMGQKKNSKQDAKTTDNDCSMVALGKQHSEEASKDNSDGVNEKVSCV
Sequence of Beta-2 adrenergic receptor (Homo sapiens) (P07550 whole entry, looked up): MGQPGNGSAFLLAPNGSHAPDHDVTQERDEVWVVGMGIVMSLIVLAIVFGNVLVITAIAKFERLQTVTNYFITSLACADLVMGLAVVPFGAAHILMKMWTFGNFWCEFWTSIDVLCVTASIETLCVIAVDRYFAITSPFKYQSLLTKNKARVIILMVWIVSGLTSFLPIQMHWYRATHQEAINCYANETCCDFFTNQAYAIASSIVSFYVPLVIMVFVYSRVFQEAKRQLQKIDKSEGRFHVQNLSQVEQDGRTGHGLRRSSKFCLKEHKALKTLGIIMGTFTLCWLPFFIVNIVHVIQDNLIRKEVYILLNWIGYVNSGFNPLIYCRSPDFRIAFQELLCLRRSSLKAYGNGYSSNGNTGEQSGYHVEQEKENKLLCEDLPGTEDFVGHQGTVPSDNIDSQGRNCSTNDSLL
Sequence of KiSS-1 receptor (Homo sapiens) (Q969F8 whole entry, looked up): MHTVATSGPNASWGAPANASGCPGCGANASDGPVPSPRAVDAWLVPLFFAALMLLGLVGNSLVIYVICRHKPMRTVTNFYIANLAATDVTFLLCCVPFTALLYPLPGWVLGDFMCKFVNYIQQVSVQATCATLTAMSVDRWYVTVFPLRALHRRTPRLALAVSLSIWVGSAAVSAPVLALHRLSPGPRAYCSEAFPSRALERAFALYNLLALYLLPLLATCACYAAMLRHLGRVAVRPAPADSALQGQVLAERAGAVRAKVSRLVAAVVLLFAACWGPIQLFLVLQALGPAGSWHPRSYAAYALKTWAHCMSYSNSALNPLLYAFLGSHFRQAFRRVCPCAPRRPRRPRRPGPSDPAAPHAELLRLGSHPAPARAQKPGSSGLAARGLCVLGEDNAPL
Sequence of D(2) dopamine receptor (Homo sapiens) (P14416 whole entry, looked up): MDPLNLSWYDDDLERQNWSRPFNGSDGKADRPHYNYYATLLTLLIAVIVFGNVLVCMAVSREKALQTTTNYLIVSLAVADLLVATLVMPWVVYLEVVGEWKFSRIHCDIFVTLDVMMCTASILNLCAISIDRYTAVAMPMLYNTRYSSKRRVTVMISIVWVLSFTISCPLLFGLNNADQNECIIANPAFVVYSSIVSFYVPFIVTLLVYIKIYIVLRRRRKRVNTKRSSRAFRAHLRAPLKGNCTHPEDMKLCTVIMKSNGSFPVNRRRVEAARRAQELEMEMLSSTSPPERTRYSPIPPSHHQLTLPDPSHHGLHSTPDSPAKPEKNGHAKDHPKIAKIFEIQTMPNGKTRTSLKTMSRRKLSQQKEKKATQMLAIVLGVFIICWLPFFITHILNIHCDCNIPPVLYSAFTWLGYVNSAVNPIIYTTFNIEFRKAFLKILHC

Turning to `N#Cc1ccc(C(=O)O)cc1`, the Potency entry in experiment [1], in experiment [4], in [5], in experiment [6], in experiment [7] and in experiment [8] was “inactive” each time. Besides, the Potency result in [9], in experiment [10], in [11], in [12], in [13] and in [14] was “inactive” in each case. Further, the Potency result in [15], in experiment [16] and in experiment [17] was “inactive” throughout. For the same molecule, the result in [2] and in [3] was inactive.

On to `COCC(=O)Nc1c(I)c(C(=O)NCC(O)CO)c(I)c(C(=O)N(C)CC(O)CO)c1I` (configuration not stated), for which the Potency entry in [1], in [18], in [4], in experiment [5], in [8] and in experiment [9] was “inactive” throughout. The Potency entry in [10], in [11], in [12], in experiment [13], in experiment [14] and in [19] was “inactive” each time. Besides, the Potency result in experiment [20], in experiment [16] and in experiment [17] was “inactive” throughout. Besides, the outcome in [2] was inactive.

On to `O=c1[nH]cnc2nc[nH]c12`, for which the Potency entry in experiment [1], in experiment [4], in experiment [5], in [6], in experiment [7] and in [8] was “inactive” throughout. The Potency result in [9], in [10], in [11], in [12], in experiment [13] and in experiment [14] was “inactive” in each case. Further, the Potency entry in experiment [19], in experiment [16] and in experiment [17] was “inactive” throughout. The outcome in experiment [2] and in experiment [3] was inactive.

As to `CCCCC(=O)OCC(=O)[C@H]1[C@H](C)C[C@H]2[C@@H]3C[C@H](F)C4=CC(=O)C=C[C@]4(C)[C@@]3(F)[C@@H](O)C[C@@]21C`, the Potency result in experiment [1], in experiment [18], in experiment [5], in [6], in experiment [7] and in experiment [8] was “inactive” in each case. Further, the Potency entry in experiment [9], in [10], in [11], in experiment [12], in experiment [13] and in experiment [19] was “inactive” each time. In addition, the Potency entry in experiment [15], in experiment [20], in experiment [16] and in experiment [17] was “inactive” throughout. For the same molecule, the result in experiment [2] and in experiment [3] was inactive.

`O=S(=O)(c1ccccc1)c1ccc(Cl)cc1`: the Potency entry in [1], in experiment [4], in experiment [5], in experiment [6], in [7] and in experiment [8] was “inactive” each time. In addition, the Potency result in experiment [9], in experiment [10], in [11], in [12], in [13] and in experiment [14] was “inactive” throughout. Moreover, the Potency result in experiment [19], in experiment [16] and in experiment [17] was “inactive” throughout. The outcome in experiment [2] and in experiment [3] was inactive.

With `C1=CCC(c2ccccc2)CC1` (configuration not stated), the Potency entry in experiment [1], in [4], in experiment [5], in experiment [6], in experiment [7] and in experiment [8] was “inactive” in each case. Besides, the Potency result in [9], in [10], in experiment [11], in experiment [12], in experiment [13] and in [14] was “inactive” throughout. Also, the Potency result in experiment [19], in experiment [15], in experiment [16] and in experiment [17] was “inactive” in each case. Further, the result in [2] and in experiment [3] was inactive.

As for `C/C=C(/C(=C/C)c1ccc(O)cc1)c1ccc(O)cc1`, the Potency in experiment [1] is 15 µM (active); in [12] it was 2.9 µM (active). Moreover, the Potency result in experiment [18], in experiment [4], in experiment [5], in [6], in [7] and in experiment [13] was “inactive” each time. Besides, the Potency result in experiment [19], in experiment [15], in experiment [20], in [16] and in experiment [17] was “inactive” in each case. Besides, the result in [2] was inactive.

For the origin of these results see PubChem BioAssay (Tox21).
